DAX1 inh-1 – blocks DAX1 repression of SF-1 activated StAR promoter; AID 652010; inhibition, % at 6.8 µM; 370,000 compounds, 1.1% hits; HEK293T StAR-luciferase reporter, SF-1/DAX-1 repression relief;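 active = inhibition above the mean over all tested compounds plus 3 SD, cut at about 3.6% in these data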;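 also: 0% = DAX-1 cells with DMSO and 100% = cells lacking DAX-1 with DMSO; higher inhibition means more luminescence from relief of DAX-1 repression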
DAX1 inh-2 – NR0B1 (DAX1) inhibition. HEK293 Gal4-DAX1 luciferase reporter, luminescence. inhibition, % at 6.75 µM. P51843. 340,000 compounds, 0.99% hits;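 active = inhibition above the mean over all tested compounds plus 3 SD, cut at about 4.2% in these data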;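 also: 0% = DAX1-transfected cells with DMSO and 100% = empty-vector control cells with DMSO; inhibition shows as a rise in luminescence from relieved DAX1 repression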
Target sequence (P51843 207-470 limits assumed): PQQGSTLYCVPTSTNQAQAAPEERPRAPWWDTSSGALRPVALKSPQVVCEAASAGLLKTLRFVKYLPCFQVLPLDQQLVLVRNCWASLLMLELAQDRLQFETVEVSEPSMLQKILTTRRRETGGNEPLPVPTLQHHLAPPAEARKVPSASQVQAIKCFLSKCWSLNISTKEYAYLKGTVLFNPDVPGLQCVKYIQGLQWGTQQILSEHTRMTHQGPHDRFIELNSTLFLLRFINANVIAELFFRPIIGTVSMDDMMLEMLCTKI
hcDAF-12 act – H. contortus DAF-12 activation, primary screen; HEK293 hcDAF-12 lit1-tk-luc reporter, luminescence; 0% DMSO, 100% Δ7-dafachronic acid; activation, % at 6.8 µM; 370,000 compounds, 1.4% hits; AID 652067;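 active = activation above the mean of all tested compounds plus 3 SD, cut at about 5.5% in these data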;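 also: 100% = response to 3 µM Δ7-dafachronic acid high control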
ssDAF-12 act – activates DAF-12 receptor from parasite S. stercoralis | HEK293 ssDAF-12/GRIP1 lit1-tk-luc reporter, luminescence; % of 3 µM dafachronic acid response | 370,000 compounds, 1% hits | AID 652126 | activation, % at 6.8 µM;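 active = activation above the mean over all tested compounds plus 3 SD, cut at about 0.9% in these data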;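 also: 0% = DMSO-only wells and 100% = 3 µM delta7-dafachronic acid wells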
hgDAF12 agonist – agonists of H. glycines DAF-12 nuclear receptor. HEK293 GAL4-hgDAF12 UAS-luciferase reporter, agonist luminescence; normalized to butyrate control. activation, % at 6.8 µM. 370,000 compounds, 1.8% hits. AID 687014;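 active = activation above a cutoff set at the mean of all screened compounds plus 3 SD, cut at about 10% in these data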;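 also: 0% = DMSO wells and 100% = sodium butyrate wells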
hgDAF12 conf – hgDAF-12 agonism, confirmation assay | AID 743050 | shares compounds with hgDAF12 agonist | 3,300 compounds, 80% hits | activation, % at 6.8 µM | HEK293 GAL4-hgDAF12 luciferase reporter, agonist mode; percent of butyrate response;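 active = mean activation over triplicate wells above the hit cutoff derived from the earlier primary screen, cut at about 11% in these data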;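 also: 0% = DMSO low control and 100% = 2 mM sodium butyrate high control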
LXRb DAF12 ctr – LXR-beta agonism as DAF-12 counter-screen; 3,300 tested, under 10 active; activation, % at 6.8 µM; shares compounds with hgDAF12 agonist; HEK293 Gal4-LXR luciferase reporter, 24 h;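 active = mean activation of the triplicate above a set limit carried over from the primary screen, none filed active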
* marks the source's active call; other numbers are inactive results; x = no result given. This is a sample that favours compounds with a hit; in the whole collection about 4.1% have one here.

SMILES	DAX1 inh-1	DAX1 inh-2	hcDAF-12 act	ssDAF-12 act	hgDAF12 agonist	hgDAF12 conf	LXRb DAF12 ctr
CCCCNc1ncnc2c1cnn2-c1ccc(Cl)cc1	1	-1	1	0	16*	24*	1
COc1ccc(NC(=O)c2ccc(C)cc2)cc1	3.9*	-1	4	1	14*	18*	1
Cc1ccc(NC(=O)CCNC(=O)c2ccc(Cl)cc2)cc1C	0	0	0	-1	0	x	x
COC(=O)CCc1sc(Nc2ccccc2)nc1-c1ccc(OC)cc1	2	2	3	0	14*	13*	0
O=C(OC12CCCN(C1)/C(=C/c1cccc(Cl)c1)C2)c1ccco1 (configuration not stated)	2	x	-1	-1	-1	x	x
c1coc(CNc2nc3ccccc3s2)c1	2	6.5*	8.8*	1.9*	16*	17*	1
C/C(=N\NC(=O)c1nn(C)cc1Br)c1cccc(NC(=O)c2ccncc2)c1	2	3	5	0	18*	3	0
C=CCN1C(=O)[C@H]2CCC=C[C@H]2[C@@H]1c1cccc(C)c1	0	-1	-1	0	0	x	x
COc1ccc(S(=O)(=O)Nc2ccc3c(c2)C(=O)N([C@H](C)CO)C[C@H](C)[C@@H](CN(C)C(=O)Nc2ccc(F)cc2)OCCCC[C@H](C)O3)cc1	1	0	-1	-1	-3	x	x
O=C(Nc1nc2ccc(Br)cc2s1)c1ccco1	3	1	6.1*	1	13*	17*	1
Cc1ccc(-c2cn(-c3ccccc3)c(=S)[nH]2)cc1C	1	4	6.2*	0	20*	14*	1
COC(=O)C1CN(Cc2ccc(C)cc2)CCS(=O)(=O)N1Cc1cn(Cc2ccc(Cl)cc2)nn1 (configuration not stated)	-1	x	-1	-1	1	x	x
CC(=O)Nc1cccc(-c2csc(Nc3ccc(Cl)cn3)n2)c1	3.8*	5.9*	2	0	13*	13*	1
c1csc(-c2nc(-c3ccc(-c4ccon4)s3)no2)c1	2	3	5	1	17*	17*	1
O=C(OCC(=O)N1CCCC1)c1ccc(NS(=O)(=O)c2cccs2)cc1O	0	1	-1	-1	-4	x	x
CCOC(=O)c1cnc(SCCc2ccccc2)nc1N	4.5*	3	5	1.4*	16*	20*	1
COC(=O)c1ccc(COc2ccc(/C=N/Nc3cccc(C(=O)O)c3)cc2)cc1	2	-2	3	1.4*	17*	13*	1
CC1CCN(CC(=O)Nc2ccc(S(=O)(=O)N3C(C)CCCC3C)cc2)CC1 (configuration not stated)	0	1	-1	-2	-3	x	x
O=C(Nc1ccc2ncccc2c1)c1ccccc1Br	x	2	x	x	x	x	x
CCOc1ccc(-n2c(=O)c3c4c(sc3n(CC(=O)NCC3CCCO3)c2=O)CCCC4)cc1 (configuration not stated)	0	-2	-1	-2	4	x	x
CCOc1ccccc1N1CCN(C(=S)Nc2ccc(S(=O)(=O)Nc3ncccn3)cc2)CC1	2	-1	0	0	0	x	x
Cc1nc(-c2ccc([N+](=O)[O-])cc2)sc1C(=O)O	1	0	2	1	4	x	x
Cc1ccc(-c2cc(C(=O)Nc3ccncc3)c3ccccc3n2)cc1	0	0	0	-1	2	x	x
Cc1ccc(C(=O)Nc2nnc(C)s2)cc1	4.3*	x	6	0	16*	12*	1
CCS(=O)(=O)N1Cc2ccccc2CC1C(=O)Nc1cccc(OC)c1 (configuration not stated)	0	1	3	0	14*	4	0
Nc1nc(Nc2ccccc2F)sc1C(=O)c1ccccc1	0	2	3	-1	19*	19*	1
CC(C)(C)C(=O)NC1CCCCN(Cc2cccc(C(F)(F)F)c2)C1=O (configuration not stated)	-3	x	-4	-2	-3	x	x
O=C(N/N=C/c1cccc(O)c1)c1ccccc1O	2	2	3	0	16*	9	0

Source: PubChem (The Scripps Research Institute Molecular Screening Center)
